What all share (assay): NCI-60 one-dose screen, 48 h (100 = growth as untreated, 0 = no growth, -100 = all killed)
What all share (conditions): 10 µM unless noted

The test system of experiment [1] is HCT-15 colon.
Experiment [2] concerns HT29 colon.
Experiment [3] deals with SNB-19 CNS.
Experiment [4] deals with U251 CNS.
The subject of experiment [5] is PC-3 prostate.
Experiment [6] relates to SK-MEL-5 melanoma.
In experiment [7] the test system is UACC-62 melanoma.
Experiment [8] relates to SK-MEL-28 melanoma.
Experiment [9] deals with SK-MEL-2 melanoma.
Experiment [10] deals with EKVX NSCLC.
In experiment [11] the test system is SN12C renal.
In experiment [12] the test system is UO-31 renal.
In experiment [13] the test system is TK-10 renal.
Experiment [14] has as its system ACHN renal.
For experiment [15], the system named is CAKI-1 renal.
In experiment [16] the test system is A498 renal.
The test system of experiment [17] is MOLT-4 leukemia.
Experiment [18] has as its system CCRF-CEM leukemia.
In experiment [19] the test system is LOX IMVI melanoma.

Compounds without any hit were thinned out: in the full panel of roughly 83,000, 20% have a hit.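 Testing used 96-well plates and a 48-hour single-concentration exposure. Example: -40 means 40% of the starting cells died.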 Values without a mark were called inactive. Calls of active or inactive are those of the source. How the source made its calls: active means growth percent below 10; inactive means the rest.

As for `COc1ccc2cc(-c3ccc(-c4ccc(C(=N)N)cc4)s3)ccc2c1`, the growth in [1] was 62%; in experiment [2] it was 19.8%; in [3], 95.9%; in experiment [4] it was 101%; in [5], 88.6%; in experiment [6] it was 94.8%. Also, the growth in experiment [7] is 99.3%; in experiment [8] it was 107%; in [9], 103%; in experiment [10] it was 104%; in experiment [11], 99.7%; in [12], 89.7%. Also, the growth was 48.1% in experiment [13]; 101% in experiment [14]; 91% in [15]; 94.3% in experiment [16]; 94.3% in [17].
For the compound `N=C(N)c1ccc(-c2ccc(-c3ccc4ccccc4c3)s2)cc1`, the growth in experiment [1] was 3.41% (active); in experiment [2], -42% (active); in [3], 97.1%; in [4] it was 27%; in [5] it was 91.6%; in experiment [6] it was 93.9%. Besides, the growth in [7] was 96.9%; in experiment [8], 100%; in experiment [9], 104%; in experiment [10], 105%; in experiment [11], 95.8%; in experiment [12] it was 84.6%. Besides, the growth was 27% in [13]; 97.1% in experiment [14]; 92.3% in [15]; 64.1% in [18]; 76.3% in experiment [17].
As for `Nc1cc2c([nH]c[n+]2CC#CCCl)c(SCC#CCCl)n1`, the growth in experiment [1] was -43.3% (active); in [2], -50.3% (active); in [3], -66.8% (active); in experiment [4], -64.8% (active); in experiment [5], -20.3% (active); in experiment [6], -93.3% (active). Besides, the growth in experiment [7] is -91.5% (active); in experiment [19], -91% (active); in [9] it was -30% (active); in experiment [11], -10.9% (active); in experiment [12], -76.8% (active); in experiment [13], -4.18% (active). Moreover, the growth was -34.7% (active) in experiment [14], 6.37% (active) in [15], 8.89% (active) in experiment [18] and -1.5% (active) in [17].
Consider `Cc1ccc(S(=O)(=O)NC(=O)n2cc(-c3ccncc3)c(-c3ccc(Cl)c(O)c3)n2)cc1`, for which the growth is 107% in [1]; 101% in [2]; 117% in [3]; 111% in experiment [4]; 95.3% in experiment [5]; 100% in experiment [6]. Besides, the growth is 85.2% in experiment [7]; 93.4% in experiment [19]; 90.9% in experiment [9]; 110% in [10]; 99.9% in [11]; 107% in experiment [12]. For the same compound, the growth is 95.5% in experiment [13]; 95.5% in experiment [15]; 105% in experiment [16]; 93.9% in experiment [18]; 85.2% in [17].
Take `O=C(Nc1ccncc1)C(=O)c1cn(S(=O)(=O)c2ccc(Cl)cc2)c2ccccc12`: the growth in experiment [1] was 26.6%; in experiment [2], 2.91% (active); in experiment [3], 44.7%; in experiment [4] it was 31.3%; in experiment [5], 41.7%; in [6], 17.1%. In addition, the growth in experiment [7] is 30.7%; in experiment [19], 42.8%; in experiment [10], 53.5%; in experiment [11], 34%; in experiment [12], 42.1%; in experiment [13], 81.9%. For the same compound, the growth in experiment [14] is 52.8%; in experiment [15], 44.9%; in [16] it was 53.6%; in [17], 48%.
Turning to `O=C(/C=C/c1c[nH]c2ccccc12)c1ccc(O)c(CN2CCN(c3ccc(F)cc3)CC2)c1`, the growth in experiment [1] was 93.5%; in experiment [2], 99%; in experiment [3], 94.1%; in experiment [4], 93.7%; in experiment [5], 84.7%; in [6], 100%. The growth in [7] was 101%; in experiment [19], 96.1%; in experiment [9], 105%; in [11], 93.4%; in [12] it was 59.4%; in experiment [13], 116%. In addition, the growth in experiment [14] was 92.1%; in experiment [15], 95.4%; in experiment [16] it was 98.5%; in [18] it was 93.2%; in experiment [17] it was 99.4%.
Regarding `O=[N+]([O-])c1cc(Cl)c2[nH]c3c(Cl)cc([N+](=O)[O-])cc3c2c1`, the growth in experiment [1] was 11.3%; in experiment [2], -38.3% (active); in experiment [3] it was 15.9%; in [4] it was -22.7% (active); in [5], 4.26% (active); in [6], -60.7% (active). The growth is 9.86% (active) in experiment [7]; 6.56% (active) in experiment [19]; -10.2% (active) in experiment [10]; 2.7% (active) in experiment [11]; -13.9% (active) in experiment [12]; -10.3% (active) in experiment [14]. Moreover, the growth in experiment [15] was -34.1% (active); in experiment [16] it was -26.6% (active); in experiment [18], -39.9% (active); in [17], -41.8% (active).
Consider `CC(=O)Oc1csc(N(C(C)=O)c2cc(C(=O)O)cc(C(=O)O)c2)n1`, for which the growth was 92.8% in [1]; 104% in [2]; 97.2% in experiment [3]; 88.5% in experiment [4]; -100% (active) in experiment [5]; 94% in experiment [6]. Moreover, the growth was 94.2% in [7]; 106% in experiment [8]; 106% in experiment [9]; 76.2% in [10]; 98.8% in experiment [11]; 92.7% in experiment [12]. For the same compound, the growth was 105% in experiment [13]; 104% in experiment [14]; 101% in experiment [15]; 70.5% in experiment [16]; 1.74% (active) in experiment [18]; 109% in [17].
For the compound `CCCC(=O)Oc1ccc(/C(=C(\C)c2ccccc2)c2ccc(OCCN(CC)CC)cc2)cc1`, the growth is 49.7% in experiment [1]; 5.74% (active) in [2]; 85.7% in experiment [3]; 65.1% in [4]; 60.7% in [5]; 64.1% in experiment [6]. The growth in [7] was 80.4%; in experiment [8], 68.3%; in [9] it was 97.2%; in experiment [10], 99.3%; in [11], 86.3%; in experiment [12], 51.4%. Also, the growth in experiment [13] was 86%; in experiment [14] it was 90.7%; in experiment [15], 96.9%; in [16] it was 93.7%; in [18] it was 69.7%; in experiment [17] it was 53.7%.

For the origin of these results see PubChem BioAssay (NCI).
